Source: PubChem BioAssay (The Scripps Research Institute Molecular Screening Center)
Rows were chosen to be rich in hits. Some 3.3% of all compounds tested hit in one or more screens of this group.
TLR9-MyD88 inh: blocks human TLR9 binding to MyD88 | Q9NR96+Q99836 | inhibition, % at 4.98 µM | 0.21% of 340,000 active | AID 504734 | CHO BLA complementation TLR9-MyD88, CCF4 FRET ratio;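 active = inhibition above the mean over all tested compounds plus 3 SD, cut at about 21% in these data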;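 note: 0% = DMSO only wells and 100% = clavulanate BLA inhibitor control wells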
rCAG RNA binder: r(CAG) repeat RNA binding. 1.3% of 370,000 active. TO-PRO-1 dye displacement fluorescence. inhibition, % at 3 µM;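 active = inhibition above the plate cutoff, the mean of all test compounds on that plate plus 3 SD, cut at about 35% in these data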;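 note: 0% = DMSO alone and 100% = 100 µM mitoxantrone as full dye displacement; higher means more dye released from RNA so lower well fluorescence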
ABHD5-PLIN5 inh: ABHD5-PLIN5 protein interaction inhibition; Split G. princeps luciferase complementation, luminescence, 4 h; inhibition, % at 4 µM; 0.78% of 360,000 active; AID 602281;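 active = inhibition above the mean inhibition across every tested compound plus 3 SD, cut at about 22% in these data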;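 note: 0% = DMSO only wells and the 100% control is not disclosed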
NOD2-RIPK2 inh: NOD2-RIPK2 protein interaction inhibition | inhibition, % at 4.98 µM | O43353 | 0.38% of 360,000 active | CHO BLA complementation NOD2-RIPK2, CCF4 ratio; in the data active = inhibition above about 21%;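 note: 0% = vehicle only and 100% = reference blocker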
TLR4 MyD88 comp: blocks binding of human TLR4 to MyD88. O00206+Q99836. HeLa CL3-4 TLR4/MyD88 BLA complementation, FRET ratio. inhibition, % at 8.4 µM. 0.18% of 200,000 active; in the data active = inhibition above about 25%;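 note: 0% = vehicle and 100% = reference inhibitor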
PRMT1 inh: blocks human protein arginine methyltransferase 1; Q99873; inhibition, % at 2.79 µM; 1.3% of 370,000 active; recombinant PRMT1, activity-based probe fluorescence polarization; AID 652257;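 active = inhibition above about 21% made by adding two undisclosed values, limit read from the data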
NOD2 RIPK2 conf: NOD2-RIPK2 interaction inhibition confirmed; AID 624370; inhibition, % at 4.98 µM; shares compounds with NOD2-RIPK2 inh; 70% of 1,200 active; CHO cells, NOD2-RIPK2 BLA complementation, CCF4 FRET;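 active = mean inhibition across replicates above a set limit taken from the earlier primary screen, cut at about 21% in these data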;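 note: 0% = DMSO-only wells and the high end = clavulanate BLA-blocked wells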
BLA counter: NOD2-RIPK2 counterscreen BLA reporter activity; shares compounds with NOD2-RIPK2 inh; CHO BLA reporter, CCF4 FRET ratio; inhibition, % at 4.98 µM; 57% of 1,200 active; AID 624371;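 active = mean inhibition above the low-control mean inhibition plus three low-control SD, cut at about 11% in these data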;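 note: 0% = DMSO only wells and 100% = clavulanate high control wells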
* marks the source's active call; other numbers are inactive results; i = inactive; . = not tested or not shown.

SMILES | TLR9-MyD88 inh | rCAG RNA binder | ABHD5-PLIN5 inh | NOD2-RIPK2 inh | TLR4 MyD88 comp | PRMT1 inh | NOD2 RIPK2 conf | BLA counter
CC(=O)Nc1ccc(N2C(=O)c3cccc4c(O)ccc(c34)C2=O)cc1 | 17.1 | i | -4.7 | 26.9* | . | 108.6* | 24.7* | 28.2*
C=C1C(=O)C23CCC4C(C)(C(=O)OC)CCCC4(C)C2CCC1(O)C3 (centres undefined) | 2.6 | 1.8 | 72.0* | 79.0* | . | 28.9* | 87.6* | 21.4*
CCc1nc2c(OCc3ccc(Cl)cc3Cl)cccn2c1N(C)C(=O)CC(C)C | . | 0.1 | 5.6 | 3.7 | . | 5.3 | . | .
COc1ccc(C(C)=O)cc1CSc1nc2ccccc2c(=O)n1-c1ccccc1C | -3.1 | 2.3 | 2.5 | 24.0* | 11.0 | 0.7 | -1.6 | -2.5
Cn1c(C2CCCCC2)nc2cc(N)ccc21 | -2.5 | 4.1 | 0.4 | 0.0 | . | 1.0 | . | .
CC(OC(=O)c1ccc(S(C)(=O)=O)c([N+](=O)[O-])c1)C(=O)NC1C2CC3CC(C2)CC1C3 (centres undefined) | . | 3.7 | 22.6* | 25.0* | . | 8.8 | 65.1* | 7.5
O=C(Cn1ncc(Cl)c(Cl)c1=O)Nc1ccc2c(c1)OCO2 | 9.5 | 14.7 | 3.4 | 21.3* | . | 6.7 | 24.8* | 5.0
O=C(CSc1ccc([N+](=O)[O-])cc1)Nc1cccc(S(=O)(=O)N2CCOCC2)c1 | 10.9 | 5.8 | 0.7 | 40.8* | . | 4.7 | -0.3 | -1.4
COc1ccc(CCNC(=O)C(=O)NCC2OCCN2S(=O)(=O)c2ccc(Cl)cc2)cc1 (centres undefined) | 5.7 | 4.3 | -2.4 | -18.5 | . | 1.0 | . | .
COc1ccc(C)cc1CN(C)c1ccc(S(=O)(=O)N2CCN(C)CC2)cn1 | -4.7 | -3.1 | -3.9 | -1.6 | . | 0.5 | . | .
CCOc1cc(/C=C2/C(=N)N3N=C(CC)SC3=NC2=O)ccc1OC(=O)c1ccco1 | 1.1 | 22.3 | 2.8 | -1.9 | . | -1.2 | . | .
O=c1[nH]c2cc3c(cc2cc1CN(CCCO)Cc1nnnn1Cc1ccc(F)cc1)OCO3 | 8.4 | 0.2 | 9.0 | 26.1* | 2.8 | 1.9 | -3.2 | 2.4
COc1cc(C2C(C(=O)c3cc4ccccc4o3)=C(O)C(=O)N2c2cc(C)on2)cc(OC)c1OC (centres undefined) | 11.3 | 26.6 | -1.0 | 2.9 | . | 3.7 | . | .
COCCOC(=O)c1c(C)n(C)c2ccc(OC(=O)N3CCOCC3)cc12 | -4.0 | -5.4 | -1.9 | -2.0 | -8.0 | 0.7 | . | .
Cc1cc(Br)ccc1NC(=O)CNC(=O)Cn1ncc(Cl)c(Cl)c1=O | 5.0 | 0.9 | -1.6 | 24.7* | -3.5 | 4.8 | 36.1* | 3.9
O=C1OCCN1CC(=O)N1CCc2c([nH]c3ccccc23)C1c1ccccn1 (centres undefined) | -12.6 | 1.2 | -8.2 | 22.1* | -7.7 | 2.1 | -11.8 | -4.1
S=c1[nH]nc(-c2cc3c(s2)-c2ccccc2CC3)o1 | 11.7 | 47.6* | -44.7 | 30.4* | 15.7 | 21.5* | 25.4* | 38.5*
CCSc1nnc2ccc(-c3ccc(C)cc3)nn12 | -0.4 | -0.5 | 3.2 | -8.7 | . | -2.5 | . | .
CCCCNC(=O)c1cc2ccccc2s1 | -3.6 | -0.8 | -3.6 | -0.7 | -26.8 | -0.6 | . | .
Cc1ccc(NC(=O)CSc2ncn(-c3ccccc3)n2)cc1C | 4.0 | -0.7 | -0.5 | 6.8 | -2.6 | -1.1 | . | .
O=C(O)c1ccc(C=C(c2nc3ccccc3s2)c2nc3ccccc3s2)cc1 | 0.5 | 12.0 | -8.0 | 6.5 | 3.0 | 2.0 | . | .
CSCC[C@@H](CO)NC(=O)[C@H]1O[C@@H](n2ccc(N)nc2=O)[C@H](O)[C@@H]1O | . | 0.7 | 6.0 | 28.6* | . | 0.3 | -6.2 | -0.2
Cc1cccc(NS(=O)(=O)c2nnc(NC(=O)CC(C)C)s2)c1 | -9.2 | 12.8 | -6.5 | 0.3 | . | -1.8 | . | .
CCN(CC)S(=O)(=O)c1cc(NC(=O)Cn2ncc(Cl)c(Cl)c2=O)ccc1C | 19.3 | 20.5 | 8.5 | 21.8* | . | 2.0 | 34.8* | 8.6
COC(=O)[C@]12C[C@H](CC(=O)NCc3cccc4ccccc34)C(=O)N(Cc3ccc4c(c3)OCO4)C1=C[C@H](C(C)C)O[C@@H]2C1CC1 | . | 7.9 | . | . | . | 4.0 | . | .
SMILES | TLR9-MyD88 inh | rCAG RNA binder | ABHD5-PLIN5 inh | NOD2-RIPK2 inh | TLR4 MyD88 comp | PRMT1 inh | NOD2 RIPK2 conf | BLA counter
O=C(CSc1ccccn1)Nc1nonc1[N+](=O)[O-] | 15.0 | 0.6 | 5.7 | 31.4* | . | 29.4* | 13.3 | 4.9
O=C(Oc1cccc(/C=N/Nc2nc(Nc3ccccc3)nc(N3CCOCC3)n2)c1)c1ccco1 | -2.5 | 8.5 | 2.3 | -2.3 | -6.3 | -0.1 | . | .
Cc1cccc(C)c1NC(=O)c1nc(S(=O)(=O)Cc2ccccc2)ncc1Cl | 8.4 | -1.7 | 71.1* | 54.8* | . | 15.6 | 47.9* | 5.1
Cc1c(C(=O)OCC(=O)c2ccc3c(c2)OCCO3)oc2ccccc12 | -0.1 | 5.2 | 8.1 | 25.8* | -0.2 | 1.7 | -3.3 | -2.7
O=C(Nc1ccc2c(c1)OCCO2)C(c1ccc(C(F)(F)F)cc1)n1c(=O)c(-c2cc3ccccc3[nH]2)nc2ccccc21 (centres undefined) | . | 11.1 | -16.8 | 47.9* | . | -4.8 | 44.2* | 65.5*
CC1(C(=O)Nc2ccc3c(c2)OCCO3)CN(S(C)(=O)=O)CC(=O)N1CCc1c[nH]c2ccccc12 (centres undefined) | . | 6.8 | 2.0 | -4.0 | . | -2.1 | . | .
CCO[C@H]1OC(C(=O)NCc2ccccc2)=C[C@@H](c2ccc(Br)cc2)[C@@H]1CCCO | -0.3 | -3.4 | 1.7 | 28.7* | 3.2 | 0.0 | -19.6 | -5.2
COc1ccc(NC(=O)C(c2ccc(C#N)cc2)n2c(=O)c(-c3cc4ccccc4[nH]3)nc3ccccc32)cc1 (centres undefined) | . | 18.6 | 2.4 | 56.5* | . | 0.0 | 54.5* | 72.0*
COc1ccc(OC)c2c1cc(C(=O)N[C@@H](C)C(=O)N[C@@H](C(=O)O)c1ccccc1)n2C | 4.7 | 11.7 | -2.5 | 0.7 | . | -1.6 | . | .
COCc1cc(C)c2c(N)c(C#N)sc2n1 | 1.3 | 3.3 | 5.3 | -7.1 | -3.4 | 0.3 | . | .
O=[N+]([O-])c1ccc(NN=Cc2ccc(O)cc2O)nc1 | 5.0 | 6.9 | 5.0 | 21.9* | . | 1.3 | 8.5 | 15.3*
CC(=O)Oc1c(-c2ccco2)oc2ccccc2c1=O | 20.0 | 9.5 | -7.3 | 27.5* | 7.6 | -5.9 | 31.4* | 30.2*
Cn1c(=O)c2nc(NCc3ccccc3)cnc2n(C)c1=O | 1.7 | -3.9 | 0.5 | 16.5 | 23.8 | 0.9 | . | .
O=C(O)c1[nH]c2ccccc2c1-c1ccccc1 | -1.4 | 7.2 | -5.3 | -10.0 | -6.3 | -0.1 | . | .
Cc1cccc(/C=N/n2c(-c3cc(-c4ccccc4)n[nH]3)n[nH]c2=S)c1 | 2.1 | 22.5 | -7.2 | -5.2 | 4.4 | 4.3 | . | .
